The values that follow come from PubChem BioAssay (NCI).

SMILES strings stand for the structures. Several values for one entry are separate records, joined by “and”; a condition that tells them apart may be missing. Equal values may be shown once. Compounds without any hit were thinned out: in the full panel of roughly 83,000, 20% have a hit.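 How to read the values: 0–100, growth inhibition (40 = 60% inhibited); 0, no net growth; -100 to 0, cell death (-40 = 40% of starting cells died; -100 = all dead).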 Activity calls are given as the source filed them. Where a SMILES comes first, the peptide text is derived from it.

This experiment deals with UO-31 renal. The experiment is described as follows: NCI-60 one-dose screen, 48 h (100 = growth as untreated, 0 = no growth, -100 = all killed). The note with it: 10 µM unless noted. Here is the method:
Growth inhibition of the UO-31 human tumor cell line is measured as a screen for anti-cancer activity. Cells are grown in 96 well plates and exposed to the test compound for 48 hours. Compounds are tested at a single concentration, which is 10^-5 M for most compounds. The reported endpoint is percent growth (GI% or GIPRCNT), where numbers from 0 - 100% represent growth inhibition, and numbers from -100% - 0 represent cell death. For example, a value of 40 represents 60% growth inhibition. A value of 0 means no net growth occurred over the course of the experiment. A value of -40 indicates 40% of cells at the beginning of the experiment died by the end of the experiment. A value of -100 means all cells are dead at the end of the experiment.
NCI-60 Human Tumor Cell Lines Screen was performed using the standard one-dose NCI protocol, which is described in more detail at https://dtp.cancer.gov/discovery_development/nci-60/default.htm.
Compounds with GIPRCNT values below 10 were considered active. Activity score was based on GIPRCNT using the following formula: […]
Score is 0 for GIPRCNT values of 100 or above, 50 for GIPRCNT values of 0, and 100 for GIPRCNT values of -100.
Consider `O=C(O)/C=C\C(=O)Nc1cccc2ccccc12`, for which the growth is 59.7% (inactive) and 72% (inactive).
The result for `Nc1cc(N)c(N)cc1N` reads -0.0578% (active).
The result for `CCOC(=O)c1c(C)cc(=O)oc1C` reads 88.9% (inactive).
Turning to `CCCCCCCCCCCCCCCc1ccc(N)c(OC2OC(CO)C(O)C(O)C2O)c1` (stereo not given), the growth is 57.6% (inactive).
As for `O=C1OC(c2ccccc2)=N/C1=C\c1ccccc1`, the growth was 95.2% (inactive).
The result for `Oc1ccc(Cc2ccccc2Cl)c(O)c1` reads 61.1% (inactive); that for `OC1COC(OCc2ccccc2)C(O)C1O` (stereo not given), 81.9% (inactive).
In the case of `CC(C)NC(=O)N/C=C(\C#N)C(N)=O` it was 87.8% (inactive).
The result for `O=C1c2c(O)ccc(O)c2C(=O)c2c(NCCNCCO)ccc(NCCNCCO)c21` reads -63.5% (active) and -53.9% (active); that for `O=C(/C=C/c1ccccc1)c1ccccc1`, 79.3% (inactive).
Take `Cc1cc2ccccc2cn1`: the growth is 83.2% (inactive) and 82.6% (inactive).
In the case of `NC(=O)NCCCC(N)C(=O)O` (stereo not given) it was 82.8% (inactive); in that of `OCCN1CCCCCCC1`, 88% (inactive); in that of `OCC1OC(O)C(O)C(O)C1O` (stereo not given), 97.4% (inactive).
`N#CC(C#N)N=Nc1ccc(Cl)cc1`: the growth is 10.6% (inactive).
In the case of `CC[C@H](CC[C@@H](C)[C@H]1CC[C@H]2[C@@H]3CC=C4C[C@@H](O)CC[C@]4(C)[C@H]3CC[C@]12C)C(C)C` it was 92.7% (inactive) and 96.2% (inactive); in that of `O=C(Cc1ccccc1)c1ccc(O)c(Cl)c1`, 36.5% (inactive); in that of `Cc1ccc(=O)[nH]n1`, 90.9% (inactive) and 95.1% (inactive).
The result for `Cc1cc(-c2cc(C)c(O)c(C)c2)cc(C)c1O` reads 77.1% (inactive).
In the case of `C/C(=C\c1ccccc1)c1ccccn1` it was 98.9% (inactive); in that of `CCN(CCNS(C)(=O)=O)c1ccc(N)c(C)c1`, 42.2% (inactive); in that of `CC(=O)OCC1OC(OC(C)=O)C(OC(C)=O)C(OC(C)=O)C1OC(C)=O` (stereo not given), 79.8% (inactive) and 94.2% (inactive).
With `Cn1cnc([N+](=O)[O-])c1Sc1ncn[nH]1`, the growth is 82.9% (inactive).
In the case of `ClCCOCCOc1ccc(C2CCCCC2)cc1` it was 99.5% (inactive).
The result for `COc1cc(C(O)C2C(=O)OCC2C2(c3ccc4c(c3)OCO4)SCCCS2)cc(OC)c1OC` (stereo not given) reads 93.2% (inactive); that for `CC1CCC2(OC1)OC1CC3C4CC=C5CC(O)CCC5(C)C4CCC3(C)C1C2C` (stereo not given), 86% (inactive).
Turning to `O=CN1CCCCC1`, the growth is 97.2% (inactive).
The result for `CN(C)c1ccc(/C=C\C(=O)c2ccccc2)cc1` reads 74.5% (inactive) and 69.4% (inactive) and 63.9% (inactive); that for `O=C(O)CCCl`, 97% (inactive); that for `c1ccc(-c2nc3ccccc3s2)cc1`, 66.9% (inactive).
As for `CC(C)(O)C(=O)O`, the growth was 95.2% (inactive).
The result for `O=C1C=C(Nc2ccccc2)c2ccccc2C1=O` reads 65.1% (inactive) and 79.9% (inactive); that for `NC(Cc1ccccc1)C(=O)NC(Cc1ccccc1)C(=O)O` (stereo not drawn) (H-Phe-Phe-OH; configuration not given here), 88.5% (inactive) and 86.9% (inactive); that for `NC(Cc1c[nH]c2ccccc12)C(=O)O` (stereo not given), 91.9% (inactive) and 72.6% (inactive).
The result for `CC1=C/C(O)CC(=O)Cc2nc(co2)C(=O)N2CCC=C2C(=O)OC(C(C)C)C(C)/C=C\C(=O)NC/C=C\1` (stereo not given) reads 75.1% (inactive).
In the case of `Cc1cc(-c2ccc(N=Nc3ccc4c(S(=O)(=O)O)cc(S(=O)(=O)O)c(N)c4c3O)c(C)c2)ccc1N=Nc1ccc2c(S(=O)(=O)O)cc(S(=O)(=O)O)c(N)c2c1O` it was 74.1% (inactive); in that of `CCCCNc1ccc(Nc2ccccc2)cc1`, 86.6% (inactive).
For the molecule `CC1CCC(C(C)C)C(NNC(N)=O)C1` (stereo not given), the growth was 86.6% (inactive).
In the case of `CC(=O)Nc1ccc(S(N)(=O)=O)cc1` it was 95.8% (inactive) and 84.3% (inactive).
Consider `CC(=O)OC(C)C(=O)NCC(C)O` (stereo not given), for which the growth is 82.4% (inactive).
